How the values were obtained:
Experiment in all cases: cross-link between two proteins; cross-linking mass spectrometry
[1] = biological target: Cytoplasmic 60S subunit biogenesis factor REI1 (UniProt P38344)
[2] = biological target: Large ribosomal subunit protein eL18A (UniProt P0CX49)
[3] = biological target: Large ribosomal subunit protein eL19A (UniProt P0CX82)
[4] = biological target: Large ribosomal subunit protein uL2A (UniProt P0CX45)
Large subunit GTPase 1 = Large subunit GTPase 1 (UniProt P53145)
Large subunit GTPase 1, sequence (P53145 whole entry): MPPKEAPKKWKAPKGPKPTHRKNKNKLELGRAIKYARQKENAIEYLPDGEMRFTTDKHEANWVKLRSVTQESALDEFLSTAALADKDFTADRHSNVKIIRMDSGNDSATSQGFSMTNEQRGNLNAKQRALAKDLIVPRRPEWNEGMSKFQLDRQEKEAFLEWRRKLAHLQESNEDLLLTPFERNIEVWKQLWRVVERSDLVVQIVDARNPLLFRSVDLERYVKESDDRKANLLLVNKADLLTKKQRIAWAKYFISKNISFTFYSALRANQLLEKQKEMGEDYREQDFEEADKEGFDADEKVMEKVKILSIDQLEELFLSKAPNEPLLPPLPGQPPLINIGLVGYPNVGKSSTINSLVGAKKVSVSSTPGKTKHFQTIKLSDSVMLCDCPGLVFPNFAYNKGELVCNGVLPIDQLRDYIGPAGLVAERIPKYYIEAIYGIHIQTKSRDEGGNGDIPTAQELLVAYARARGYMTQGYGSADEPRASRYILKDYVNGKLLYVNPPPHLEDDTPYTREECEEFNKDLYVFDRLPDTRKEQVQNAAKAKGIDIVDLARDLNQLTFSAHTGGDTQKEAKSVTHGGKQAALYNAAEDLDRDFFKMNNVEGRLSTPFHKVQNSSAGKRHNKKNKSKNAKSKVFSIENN

[5] = biological target: Large ribosomal subunit protein eL20A (UniProt P0CX23)
Large ribosomal subunit protein eL20A, sequence (P0CX23 whole entry): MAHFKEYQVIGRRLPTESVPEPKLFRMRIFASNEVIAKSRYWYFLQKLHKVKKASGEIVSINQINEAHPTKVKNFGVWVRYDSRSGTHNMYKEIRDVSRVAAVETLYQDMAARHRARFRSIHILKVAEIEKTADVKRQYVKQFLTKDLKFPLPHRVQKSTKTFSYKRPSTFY

[6] = biological target: rRNA biogenesis protein RRP5 (UniProt Q05022)
rRNA biogenesis protein RRP5, sequence (Q05022 whole entry): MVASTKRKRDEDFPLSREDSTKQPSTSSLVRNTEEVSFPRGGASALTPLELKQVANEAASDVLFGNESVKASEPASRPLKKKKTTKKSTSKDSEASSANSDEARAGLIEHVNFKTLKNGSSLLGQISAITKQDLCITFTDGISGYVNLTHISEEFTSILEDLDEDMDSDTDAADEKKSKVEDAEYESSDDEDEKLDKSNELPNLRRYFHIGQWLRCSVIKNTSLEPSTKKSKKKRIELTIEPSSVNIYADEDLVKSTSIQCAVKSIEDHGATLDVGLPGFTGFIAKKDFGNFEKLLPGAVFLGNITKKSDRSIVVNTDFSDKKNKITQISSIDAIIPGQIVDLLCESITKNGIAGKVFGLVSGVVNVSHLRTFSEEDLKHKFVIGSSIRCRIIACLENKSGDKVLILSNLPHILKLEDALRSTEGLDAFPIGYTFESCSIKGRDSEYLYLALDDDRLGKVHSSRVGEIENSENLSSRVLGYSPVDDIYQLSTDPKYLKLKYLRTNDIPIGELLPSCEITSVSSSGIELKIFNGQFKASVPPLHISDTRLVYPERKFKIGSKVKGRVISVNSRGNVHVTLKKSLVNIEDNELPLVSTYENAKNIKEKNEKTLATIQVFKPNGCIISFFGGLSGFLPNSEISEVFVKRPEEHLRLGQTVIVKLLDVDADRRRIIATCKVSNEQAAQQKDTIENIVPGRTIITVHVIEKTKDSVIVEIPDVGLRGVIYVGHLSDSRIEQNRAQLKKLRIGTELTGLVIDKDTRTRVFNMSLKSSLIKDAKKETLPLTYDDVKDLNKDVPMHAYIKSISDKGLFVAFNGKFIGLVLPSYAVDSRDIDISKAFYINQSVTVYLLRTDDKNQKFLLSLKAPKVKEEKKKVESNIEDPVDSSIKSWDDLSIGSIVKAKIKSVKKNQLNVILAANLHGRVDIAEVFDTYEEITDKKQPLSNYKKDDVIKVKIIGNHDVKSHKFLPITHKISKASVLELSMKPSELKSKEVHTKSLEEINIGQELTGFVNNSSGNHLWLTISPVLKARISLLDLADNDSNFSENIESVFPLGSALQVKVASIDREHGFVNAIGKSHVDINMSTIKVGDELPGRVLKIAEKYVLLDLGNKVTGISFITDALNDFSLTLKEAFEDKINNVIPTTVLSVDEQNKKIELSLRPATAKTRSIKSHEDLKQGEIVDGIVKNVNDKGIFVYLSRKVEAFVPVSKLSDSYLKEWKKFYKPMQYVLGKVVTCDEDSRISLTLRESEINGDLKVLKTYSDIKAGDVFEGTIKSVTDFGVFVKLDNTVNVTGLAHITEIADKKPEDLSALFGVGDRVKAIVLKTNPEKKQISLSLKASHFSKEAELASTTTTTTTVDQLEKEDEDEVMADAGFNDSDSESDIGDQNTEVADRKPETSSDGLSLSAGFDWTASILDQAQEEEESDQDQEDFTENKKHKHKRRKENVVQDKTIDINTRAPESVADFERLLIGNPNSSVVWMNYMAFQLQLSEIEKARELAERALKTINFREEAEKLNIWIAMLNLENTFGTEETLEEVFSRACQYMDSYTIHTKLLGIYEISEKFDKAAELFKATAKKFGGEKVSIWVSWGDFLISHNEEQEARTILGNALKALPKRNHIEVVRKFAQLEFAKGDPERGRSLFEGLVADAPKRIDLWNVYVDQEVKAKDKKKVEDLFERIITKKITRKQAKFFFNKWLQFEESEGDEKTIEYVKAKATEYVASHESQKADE

[7] = biological target: Large ribosomal subunit protein eL32 (UniProt P38061)
Large ribosomal subunit protein eL32, sequence (P38061 whole entry): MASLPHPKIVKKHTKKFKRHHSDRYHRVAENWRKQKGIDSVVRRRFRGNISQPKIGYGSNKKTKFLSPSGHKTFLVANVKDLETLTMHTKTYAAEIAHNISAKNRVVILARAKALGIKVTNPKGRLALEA

[8] = biological target: Large ribosomal subunit protein eL37A (UniProt P49166)
Large ribosomal subunit protein eL37A, sequence (P49166 whole entry): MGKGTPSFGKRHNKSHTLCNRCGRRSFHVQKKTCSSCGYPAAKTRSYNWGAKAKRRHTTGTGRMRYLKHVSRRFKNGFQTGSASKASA

[9] = biological target: Large ribosomal subunit protein uL13B (UniProt P26785)
[10] = biological target: Shuttling pre-60S factor ECM1 (UniProt P39715)
Shuttling pre-60S factor ECM1, sequence (P39715 whole entry): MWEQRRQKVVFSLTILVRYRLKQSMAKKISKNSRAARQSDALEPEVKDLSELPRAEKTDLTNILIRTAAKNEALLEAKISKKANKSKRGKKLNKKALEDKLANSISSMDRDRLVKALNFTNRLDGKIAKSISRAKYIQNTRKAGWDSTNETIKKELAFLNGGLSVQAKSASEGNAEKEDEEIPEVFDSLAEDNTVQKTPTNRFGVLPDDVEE

[11] = biological target: Nucleolar GTP-binding protein 1 (UniProt Q02892)
[12] = biological target: Probable metalloprotease ARX1 (UniProt Q03862)
Probable metalloprotease ARX1, sequence (Q03862 whole entry): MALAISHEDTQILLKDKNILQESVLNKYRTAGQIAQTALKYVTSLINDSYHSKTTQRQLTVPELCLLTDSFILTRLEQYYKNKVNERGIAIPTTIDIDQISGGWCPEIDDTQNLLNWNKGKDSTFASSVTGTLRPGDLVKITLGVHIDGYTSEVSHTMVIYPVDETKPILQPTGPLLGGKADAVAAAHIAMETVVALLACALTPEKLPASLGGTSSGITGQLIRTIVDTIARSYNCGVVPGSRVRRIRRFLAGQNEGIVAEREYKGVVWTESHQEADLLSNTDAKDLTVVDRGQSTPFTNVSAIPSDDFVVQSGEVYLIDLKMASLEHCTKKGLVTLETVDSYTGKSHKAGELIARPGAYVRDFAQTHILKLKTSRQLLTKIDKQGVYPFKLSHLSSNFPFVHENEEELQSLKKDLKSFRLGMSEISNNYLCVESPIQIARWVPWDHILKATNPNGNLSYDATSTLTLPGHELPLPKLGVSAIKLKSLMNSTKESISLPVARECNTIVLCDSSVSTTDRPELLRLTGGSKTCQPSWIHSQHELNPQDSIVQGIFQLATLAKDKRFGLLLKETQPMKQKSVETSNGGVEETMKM

[13] = biological target: Proteasome-interacting protein CIC1 (UniProt P38779)

Large ribosomal subunit protein eL43A, P0CX25, sequence (P0CX25 whole entry): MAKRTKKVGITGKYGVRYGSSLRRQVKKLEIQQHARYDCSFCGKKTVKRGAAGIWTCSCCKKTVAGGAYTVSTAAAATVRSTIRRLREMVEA
Large ribosomal subunit protein eL19A, sequence (P0CX82 whole entry): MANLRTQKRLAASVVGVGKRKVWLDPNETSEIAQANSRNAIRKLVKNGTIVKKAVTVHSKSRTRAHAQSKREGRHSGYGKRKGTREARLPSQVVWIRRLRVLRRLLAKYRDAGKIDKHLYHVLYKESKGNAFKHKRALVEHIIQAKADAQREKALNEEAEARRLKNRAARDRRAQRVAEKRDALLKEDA
Large ribosomal subunit protein uL2A, sequence (P0CX45 whole entry): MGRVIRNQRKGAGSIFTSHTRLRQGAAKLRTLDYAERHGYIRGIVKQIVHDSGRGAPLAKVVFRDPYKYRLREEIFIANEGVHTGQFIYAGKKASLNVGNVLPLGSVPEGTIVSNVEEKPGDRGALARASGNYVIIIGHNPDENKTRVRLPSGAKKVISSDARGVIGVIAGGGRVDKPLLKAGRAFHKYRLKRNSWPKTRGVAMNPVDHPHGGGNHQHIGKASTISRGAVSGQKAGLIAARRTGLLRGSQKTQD
Large ribosomal subunit protein uL2A, P0CX45, sequence (P0CX45 whole entry): as above
Large ribosomal subunit protein eL18A, sequence (P0CX49 whole entry): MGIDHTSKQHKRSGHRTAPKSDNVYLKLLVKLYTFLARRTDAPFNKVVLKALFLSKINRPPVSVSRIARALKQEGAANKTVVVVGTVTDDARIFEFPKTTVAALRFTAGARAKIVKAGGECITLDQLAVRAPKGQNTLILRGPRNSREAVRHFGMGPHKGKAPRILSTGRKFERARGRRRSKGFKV
Large ribosomal subunit protein uL14A, P0CX41, sequence (P0CX41 whole entry): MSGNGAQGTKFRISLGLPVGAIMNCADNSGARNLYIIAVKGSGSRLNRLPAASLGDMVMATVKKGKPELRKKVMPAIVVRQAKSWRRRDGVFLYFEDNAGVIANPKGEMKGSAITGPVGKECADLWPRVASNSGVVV
Large ribosomal subunit protein uL13A, P26784, sequence (P26784 whole entry): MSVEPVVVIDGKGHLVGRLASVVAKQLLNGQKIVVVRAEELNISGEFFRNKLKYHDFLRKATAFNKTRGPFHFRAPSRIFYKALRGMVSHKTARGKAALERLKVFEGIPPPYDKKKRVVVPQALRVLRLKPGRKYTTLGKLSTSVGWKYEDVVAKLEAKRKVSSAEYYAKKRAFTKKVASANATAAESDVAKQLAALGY

Large ribosomal subunit protein eL24A, P04449
listed as a hit [1]: yes

Large ribosomal subunit protein uL15, P02406
listed as a hit [2]: yes

Large ribosomal subunit protein eL29, P05747
listed as a hit [2]: yes

Ubiquitin-ribosomal protein eS31 fusion protein, P05759
listed as a hit [3]: yes

Large ribosomal subunit protein eL43A, P0CX25
listed as a hit [3]: yes
listed as a hit [4]: yes
listed as a hit (Large subunit GTPase 1): yes

Large ribosomal subunit protein uL30A, P05737
listed as a hit [5]: yes
listed as a hit [6]: yes

Large ribosomal subunit protein eL33A, P05744
listed as a hit [5]: yes

27S pre-rRNA (guanosine(2922)-2'-O)-methyltransferase, P25582
listed as a hit [7]: yes

Large ribosomal subunit protein uL29A, P0CX84
listed as a hit [8]: yes

Large ribosomal subunit protein eL15A, P05748
listed as a hit [9]: yes

Large ribosomal subunit protein uL14A, P0CX41
listed as a hit [4]: yes

Large ribosomal subunit protein uL2A, P0CX45
listed as a hit (Large subunit GTPase 1): yes
listed as a hit [10]: yes

Pescadillo homolog, P53261
listed as a hit [11]: yes

Cytoplasmic 60S subunit biogenesis factor REI1, P38344
listed as a hit [12]: yes

Large ribosomal subunit protein uL24A, P05743
listed as a hit [12]: yes

Large ribosomal subunit protein uL13A, P26784
listed as a hit [13]: yes
